From PubChem
Calb FLC: C. albicans growth modulation with fluconazole. 300,000 tested, 0.57% active. growth inhibition, % (test concentration not listed). C. albicans CaCi-2 (fluconazole-resistant clinical isolate) + fluconazole, Alamar Blue growth, 48 h;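 active = growth inhibition above about 58% in most replicates, limit read from the data, passing the limit was not always enough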;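 note: all wells also contain fluconazole at 8 µg/ml as a sub-toxic cotreatment; 0% = median of DMSO wells and 100% = median of geldanamycin control wells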
CTSL1 counter: counter-screen for PFM18AAP inhibitors: inhibitors of F. hepatica cathepsin L1; recombinant F. hepatica cathepsin L1, Z-Leu-Arg-MCA fluorescence; inhibition, % at 5.96 µM; 300,000 tested, 0.49% active; AID 1906;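 active = inhibition above the mean of all tested compounds plus 3 SD, set per screening campaign, cut at about 17% in these data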;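 note: 0% = plate median of test compound wells and 100% = 1 µM Z-Phe-Ala-diazomethylketone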
PfM18AAP inh: PfM18AAP enzyme inhibition; recombinant PfM18AAP, H-Glu-NHMec fluorogenic cleavage; inhibition, % at 7.35 µM; 290,000 tested, 1.2% active; AID 1822;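 active = inhibition above the campaign mean inhibition over all tested compounds plus 3 SD, cut at about 28% in these data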;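 note: 0% = plate median of test compound wells and 100% = 2 mM ZnCl2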
Rin1 Abl inh: inhibitors of human Rin1-Abl protein interaction; AID 588664; 360,000 tested, 0.4% active; TR-FRET Rin1/Abl binding, biochemical; inhibition, % at 7.35 µM; P00519+Q13671; in the data active = inhibition above about 5%, passing the limit was not always enough
Target sequence (P00519 whole entry, looked up): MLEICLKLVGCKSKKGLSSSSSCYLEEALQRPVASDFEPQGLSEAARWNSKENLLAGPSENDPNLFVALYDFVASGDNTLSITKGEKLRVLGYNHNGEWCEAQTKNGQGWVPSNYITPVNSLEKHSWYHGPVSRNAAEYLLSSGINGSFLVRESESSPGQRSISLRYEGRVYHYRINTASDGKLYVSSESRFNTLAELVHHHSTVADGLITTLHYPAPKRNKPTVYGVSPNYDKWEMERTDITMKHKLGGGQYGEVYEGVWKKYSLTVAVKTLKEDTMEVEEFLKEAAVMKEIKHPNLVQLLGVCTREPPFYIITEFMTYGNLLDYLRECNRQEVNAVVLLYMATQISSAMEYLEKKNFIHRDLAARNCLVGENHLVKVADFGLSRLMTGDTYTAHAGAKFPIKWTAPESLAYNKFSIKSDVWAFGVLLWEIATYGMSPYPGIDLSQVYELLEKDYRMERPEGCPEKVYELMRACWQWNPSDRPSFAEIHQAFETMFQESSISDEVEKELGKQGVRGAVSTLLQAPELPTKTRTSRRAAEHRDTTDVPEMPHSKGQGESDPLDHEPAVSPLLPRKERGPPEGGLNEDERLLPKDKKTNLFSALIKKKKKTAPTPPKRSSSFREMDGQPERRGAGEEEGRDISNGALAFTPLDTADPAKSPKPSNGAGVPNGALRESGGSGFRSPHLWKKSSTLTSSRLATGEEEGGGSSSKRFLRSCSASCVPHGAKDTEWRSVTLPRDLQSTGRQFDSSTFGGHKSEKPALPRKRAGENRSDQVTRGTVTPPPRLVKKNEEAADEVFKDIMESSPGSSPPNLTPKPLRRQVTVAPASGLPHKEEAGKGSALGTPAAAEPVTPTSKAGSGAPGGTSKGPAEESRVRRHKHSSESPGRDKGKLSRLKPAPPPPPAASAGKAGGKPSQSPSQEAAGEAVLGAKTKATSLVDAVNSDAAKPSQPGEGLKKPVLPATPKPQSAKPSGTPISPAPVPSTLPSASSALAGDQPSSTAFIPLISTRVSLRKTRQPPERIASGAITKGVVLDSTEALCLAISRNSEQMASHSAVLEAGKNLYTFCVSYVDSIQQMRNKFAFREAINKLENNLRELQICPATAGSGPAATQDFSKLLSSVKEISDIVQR
Target sequence (Q13671 whole entry, looked up): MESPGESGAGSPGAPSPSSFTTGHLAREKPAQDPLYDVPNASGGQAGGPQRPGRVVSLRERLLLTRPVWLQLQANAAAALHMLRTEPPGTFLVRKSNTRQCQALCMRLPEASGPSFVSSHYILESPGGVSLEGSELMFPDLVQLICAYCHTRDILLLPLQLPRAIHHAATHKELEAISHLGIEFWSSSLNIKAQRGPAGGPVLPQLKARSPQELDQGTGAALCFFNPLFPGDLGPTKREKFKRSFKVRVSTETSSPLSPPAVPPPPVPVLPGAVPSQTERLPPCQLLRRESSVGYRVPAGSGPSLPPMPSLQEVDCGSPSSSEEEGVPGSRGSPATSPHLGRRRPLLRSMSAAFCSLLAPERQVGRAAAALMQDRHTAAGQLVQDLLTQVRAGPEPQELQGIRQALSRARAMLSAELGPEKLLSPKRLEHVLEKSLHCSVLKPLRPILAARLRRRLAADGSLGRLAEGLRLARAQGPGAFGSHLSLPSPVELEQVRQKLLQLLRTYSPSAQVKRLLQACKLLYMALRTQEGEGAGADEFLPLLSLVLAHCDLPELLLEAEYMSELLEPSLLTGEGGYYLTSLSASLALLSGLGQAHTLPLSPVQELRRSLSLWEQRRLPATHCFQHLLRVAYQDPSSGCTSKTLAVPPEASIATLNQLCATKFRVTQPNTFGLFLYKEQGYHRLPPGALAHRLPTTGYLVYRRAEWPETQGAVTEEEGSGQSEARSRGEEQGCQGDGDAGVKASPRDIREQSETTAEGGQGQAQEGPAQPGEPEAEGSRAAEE
Rin1-Abl confirm: Rin1-Abl interaction inhibition confirmation. shares compounds with Rin1 Abl inh. inhibition, % at 7.35 µM. TR-FRET Rin1-Abl binding, purified proteins. 1,300 tested, 49% active. AID 602124; in the data active = inhibition above about 6.5%
GFP quench-1: quenches GFP fluorescence, counter-screen for Rin1-Abl inhibitors | AID 602125 | inhibitors/quenchers counterscreen | inhibition, % at 6.75 µM | 1,300 tested, 8.5% active | shares compounds with Rin1 Abl inh; in the data active = inhibition above about 6.5%;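 note: ABL1-eGFP fusion protein alone without its partner RIN1-SBP; 0% = protein with vehicle and 100% = wells lacking protein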
GFP quench dose: counter-screen for Rin1-Abl inhibitors: GFP quenchers, dose response. AID 602182. 230 tested, under 10 active. shares compounds with Rin1 Abl inh. GFP fluorescence interference/quenching counterscreen. IC50, µM;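 note: ABL1-eGFP fusion protein alone without its RIN1 binding partner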
GFP quench-2: GFP quenching artifact for Rin1-Abl inhibitor hits. shares compounds with Rin1 Abl inh. 25 tested, under 10 active. IC50, µM. GFP fluorescence quenching counterscreen, biochemical
* = called active by the depositor; x = no result given; ! = a repeat was not active. Sampled rows, rich in hits. Any-hit rate of the full collection: about 2.1%. Unless noted, the rule behind the calls is not given here.

SMILES	Calb FLC	CTSL1 counter	PfM18AAP inh	Rin1 Abl inh	Rin1-Abl confirm	GFP quench-1	others
O=S(=O)(Nc1cc2nc3ccccc3nc2n1Cc1ccccc1)c1ccc(Cl)cc1	25	-3	28*	30*	28*	-2	GFP quench dose=>68
C=C(C)Cn1c(C(C)NC(=O)CCC)nc2ccccc21 (centres undefined)	6	-2	-5	8.6*	-1	0
C[C@@H]1O[C@@H](OC[C@H]2O[C@@H](Oc3c(-c4ccc(O)c(O)c4)oc4cc(O)cc(O)c4c3=O)[C@H](O)[C@@H](O)[C@@H]2O)[C@H](O)[C@H](O)[C@H]1O	-4	2	64*	15*	21*	2	GFP quench dose=>68
COc1cc2sc3cc(NCC[C@@H]4CCCN4C)ccc3c(=O)c2cc1OC	x	x	x	-16	x	x
Cc1c(Br)c([N+](=O)[O-])nn1CC(=O)Nc1ccc(Cc2ccncc2)cc1	8	3	3	-1	x	x
COc1ccc(OC)c(/C=N/NC(=O)c2cccc3ccccc23)c1	3	7	x	6.9*	-3	0
Oc1ccc(CN2CCc3ccccc3C2)c2cccnc12	5	-3	11	28*	7.6*	1
COc1ccc(/C=N/NC(=O)COc2ccc(Cl)cc2Cl)cc1Cn1nc(C)cc1C	-38	6	5	9.4*	1	1
CCOc1ccc(-c2nnc(N3CCOCC3)c3ccccc23)cc1	2	x	5	12*	6.7*	-1
CCN(CC)S(=O)(=O)c1cc(NC(=O)CCNC(=O)c2ccco2)ccc1C	1	-21	-13	-1	x	x
Cc1nnc(SCc2nc3ccccc3[nH]2)s1	-6	-1	7	18*	29*	-1	GFP quench dose=>68
O=C(Cc1ccc(NC(=O)C2CCN(C(=O)C3CCC3)CC2)cc1)Nc1ccc(C(=O)N2CCOCC2)cc1	x	x	x	23*	21*	0	GFP quench dose=>67
C/C(=N\NC(=O)CSc1nc(C)[nH]c1[N+](=O)[O-])c1ccc(F)cc1	-6	-3	-12	-3	x	x
CC1(C)CC(=O)C=C(c2ccc(F)cc2OCc2ccccc2)C1	x	x	x	0	x	x
Cc1nc(CN2CCCCC2)cc(=O)[nH]1	-8	0	0	9.8*	1	-3
O=C1C2CCCN2C(c2ccco2)N1c1ccc(F)cc1 (centres undefined)	-1	-8	3	-1	x	x
O=C(c1ccc(Cl)c(Cl)c1)N1CCC(=O)N(C(COCc2cccc(C(F)(F)F)c2)Cc2ccccc2)CC1 (centres undefined)	5	0	-11	23*	24*	-1
CCOc1cc(/C=C2/C(=O)N(c3ccccc3)N=C2C)ccc1OC(=O)c1ccco1	1	-4	-2	19*	-4	-4
OCC1OC(n2cnc3c(NCCc4ccccc4)ncnc32)C(O)C1O (centres undefined)	-12	-5	x	1	x	x
Cc1ccc(-c2nnc(N3CCN(C(=O)c4cccs4)CC3)c3ccccc23)cc1	1	1	-2	6.3*	3	-1
O=C1NCCOC(=O)[C@@H](Cc2ccc(F)cc2)C/C=C\C[C@@H]1CC(=O)N(CCO)Cc1ccccc1	x	x	x	1	x	x
Cc1cccc(C(C)C)c1NC(=O)Cc1ccc(S(=O)(=O)N2CCOCC2)s1	-7	-3	x	-2	x	x
O=S1(=O)CC(N2CCC(Cc3ccccc3)CC2)CN1CCc1ccccc1 (centres undefined)	x	x	x	-1	x	x
Cn1cnc2c1c(=O)n(Cc1ccc(F)cc1Cl)c(=O)n2C	-4	-1	5	7.6*	5	1
Cc1ccc(NC(=O)COC(=O)c2c(-c3ccccc3)noc2C)c(C)c1	x	x	x	3	x	x
SMILES	Calb FLC	CTSL1 counter	PfM18AAP inh	Rin1 Abl inh	Rin1-Abl confirm	GFP quench-1	others
Cc1ccc(C)c(NC(=O)CSc2nnc(-c3ccco3)o2)c1	-24	0	5	1	x	x
Cc1occc1C(=O)N1CCCC(N2CCN(c3ccccc3F)CC2)C1 (centres undefined)	-1	-3	2	11*	-1	0
Cc1cc(NC(=O)CSc2cn(CCNC(=O)c3ccccc3)c3ccccc23)no1	5	-2	6	24*	14*	2
NS(=O)(=O)c1ccc(NC(=O)C2CCCN(S(=O)(=O)c3ccc(F)cc3)C2)cc1 (centres undefined)	8	3	1	18*	4	-5
COCCN(C(=O)COC(=O)CCCOc1ccccc1)c1c(N)n(Cc2ccccc2)c(=O)[nH]c1=O	2	-19	x	7	x	x
CN(CCCS(=O)(=O)[O-])c1ccc(/C=C/c2ccc3ccccc3[n+]2C)cc1	-6	x	24	-9	x	x
O=C(C[n+]1cccc(O)c1)NCc1ccc(Cl)cc1	-10	4	-8	0	x	x
CCOC(=O)CCCCCC(=O)Nc1ccc2c(c1)C(=O)N([C@@H](C)CO)C[C@@H](C)[C@H](CN(C)S(=O)(=O)c1cccs1)OCCCC[C@H](C)O2	x	x	x	8.2*	6	-1
O=C1CCC([N+](=O)[O-])C(c2ccc(C(F)(F)F)cc2)N1 (centres undefined)	1	1	x	8.2*	2	-2
COc1ccccc1NC(=O)C(C(C)C)N1C(=O)c2ccccc2C1=O (centres undefined)	4	-1	7	-2	x	x
O=C1CCN(C(=O)c2cccs2)c2ccccc21	4	-1	1	3	x	x
Cc1nc(SCC(=O)NC2(C#N)CCCC2)n(CC(C)C)c1C	x	x	x	0	x	x
CCOC(=O)C1(C)CCCN(C(=O)c2ccc3c(c2)OCO3)C1 (centres undefined)	x	x	x	0	x	x
NC(=O)C1CCN(C(=O)c2cnn(-c3ccccc3)c2NC(=O)c2cccc(F)c2)CC1	-7	0	-5	23*	1	1
Oc1c(N=NC(=S)Nc2ccccc2F)c2ccccc2n1Cc1cccc(Cl)c1	10	2	2	0	x	x
CCn1c(SCc2ccc(C(=O)OC)o2)nnc1-c1c[nH]c2ccccc12	-2	-2	-9	14*	11*	0
COc1ccc(CNC2CCCc3ccccc32)c(OC)c1 (centres undefined)	4	x	1	6.2*	0	0
N#CC(=C1Nc2ccccc2N1)S(=O)(=O)c1ccccc1	3	1	-3	9.5*	-3	1
